# Experimental data reported in the supplement of paper PMC10681739.
# Target: T1, ETS1 (UniProt P14921)
# T1 sequence: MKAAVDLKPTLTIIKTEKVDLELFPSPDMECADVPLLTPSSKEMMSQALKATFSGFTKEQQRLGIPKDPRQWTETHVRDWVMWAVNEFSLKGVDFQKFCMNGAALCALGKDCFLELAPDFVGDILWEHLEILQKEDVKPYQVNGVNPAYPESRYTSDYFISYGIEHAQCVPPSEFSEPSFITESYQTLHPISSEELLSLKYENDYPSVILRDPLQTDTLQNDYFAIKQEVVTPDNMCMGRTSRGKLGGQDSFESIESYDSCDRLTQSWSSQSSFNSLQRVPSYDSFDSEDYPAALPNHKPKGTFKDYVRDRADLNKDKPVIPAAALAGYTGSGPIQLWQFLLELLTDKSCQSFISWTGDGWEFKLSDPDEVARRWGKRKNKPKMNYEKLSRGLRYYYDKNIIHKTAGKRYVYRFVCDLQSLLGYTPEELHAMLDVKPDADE
# Assay: ETS1 binding intensity (PBM fluorescence), ETS1 alone (arbitrary fluorescence units); higher = stronger binding
# Settings: ETS1 concentration 1 nM; RUNX1 concentration 0 nM
# Procedure: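 Cooperative genomic-context PBM: 36-bp genomic probes with neighbouring ETS1 and RUNX1 sites, double-stranded on Agilent 4x180k arrays. Full-length recombinant human ETS1 (1 nM) was incubated alone or with RUNX1 (25 nM) and detected with anti-ETS1 antibody plus Alexa488 secondary. Value is the median fluorescence intensity over 4 replicate spots; the ETS1+RUNX1 data were normalised to the ETS1-only data using probes without RUNX1 sites. The 36-bp variable region sits on the array probe with constant linker/primer flanks that are not printed.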
row,Sequence,ETS1 binding intensity
1,CAAGCCAACATCCTGACAGTTTAGAAACCACAGGAG,464
2,CCCTGCCATTTCCTGCCCAATACCGCGTATGCAACT,1630
3,TCGGTGAAGGACGGAAGATGATAGCCACATTTCTTC,512
4,CAAGGTTCCTCCGCTTCCTGCCCGCAGGCCGAACCT,956
5,GAGTTCCGCCTCGCCGTTTGTCCCTTGCGGTACCCG,351
6,GCGAGCACTTCCGGTGTGTGAGCCTGCGGTTGCTAC,7480
7,CTGGGGAGGAAGCCTGAGGTGTGTGGTTTTGTTAAC,374
8,ATCATCTAGGAGACAGGATGTGGTTAGGGTGTTAAA,6360
9,TGCCTCACCTCACATCCGTTTGTGGCTGCCGAGTGC,1090
10,AGAACAGGATGTTCTGAGTACAGCATGAACCTCAAA,1280
11,GCACTCGGATGTTGGCCGTAGTTGTGGTTATAGTTG,464
12,CAGGCAGGATGTTGACTCAGCTGCCAAGTGGTTTTG,1340
13,GGATGGCGGAAGAGGCGGCTGAGGCCGCAGGACGTG,4630
14,TGTAAGTCACTTCCTGTCGTGGTCAGGTCTCCTCTC,8260
15,AGCTAGGACAGGATGTGAAAACCACACTGACAAAGT,2620
16,ACAAAGAAACCTACATCCTAAGCCACAGAATACAGC,545
17,TGTTCAGGAACAGGAAATGAAACCCCGCAGCTTTGA,8520
18,GTTTAACAGGAAACCCTGCAGACCACAGGTTCTGTC,1220
19,CTTTGCAGGAAGCTGGGGTTCACCCACAGCCTTGTT,749
20,AAGCTTCCTGGCCCTTTAAAAATGGCGGTTCCGCAC,519

row,Sequence,ETS1 binding intensity
1,CTGTCATCTTCCTGACAGCACGCCCACAAAGGACCA,482
2,GGAGGCGGAAGTGGAGGTTGTTGTGGCTCCGAGGGC,1940
3,ACAAGGACTTCCGCCTCCCTGCGGTCCCTCCCCTAC,965
4,CCTCCTCCAGACCATCCTGGAAACCACTGCCGTTCT,561
5,TGAGGGCATAGGAAGTGATGGCCGCAAGGGGATGCC,1860
6,ACTGAACAAACCGGATGTGGTTGCCACCTGCAATCT,19800
7,CGGGGATGGGATTTCCGGTGGTTTTTCTTCACTTTC,4490
8,CAGCTTCCGGGCTAATTAGCAGTCGCGGTGTGCCGC,413
9,GCTGGTATGGCAGGAAGTTTCTCACCACAGTATACT,3540
10,CTACATGTTTCACAGGAAGGTGGTCACCAGGAGGCA,782
11,GGGGAAGAGGGGAGGATGTCTGAGGTTTTAATTGTA,523
12,TTTTCCGACGGAAGCCTTACTGCCGCAAACGTCACT,556
13,GCCCAGTTCTCGCATCCGGTCTGCGGCGCGCTCGGG,4380
14,CATGACGAAGGGGAAGGATGTGGTTTGAGGGCAGCA,774
15,CTCTTCCGCTCAGTCATCCTCAGAGGTGGTAAGACT,496
16,TTTCTTCCTGTTTGCATCACCCCAAACCCACTATCA,514
17,TGACATCCTCTGAGGCAGCAAGCTGCGGTGAAGTCT,400
18,AGTGTCCGCCGCTTCCTGGTTGCGGGTCAGCGCCCA,629
19,GAAGCCAGGAAATGGTGCGTGTGCGGGGCCGGGCGC,982
20,TCCCACATCCTGTGCTCGTGCAGTGGTTAGGCTCAA,562
